# From the supplement of paper PMC9694430
# Legend:
# Test in all cases: thermal shift delta Tm vs DMSO control; higher = stronger stabilization (binding)
# Conditions in all cases: 12.5 µM; protein concentration 2 µM
# LOC_OS04G57630-cb004 = test system: LOC_OS04G57630-cb004
# Summary of the method: (§1)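 Heating from 25°C to 95°C at 0.05°C/s, fluorescence was recorded for 19.5 μl wells of 2 μM E. coli-expressed, purified rice kinase domain in 100 mM potassium phosphate pH 7.5, 150 mM NaCl, 10% glycerol and 5 × SYPRO Orange with compound in DMSO. Boltzmann fits gave melting temperatures for this differential scanning fluorimetry assay. The shift reported is the mean of three replicates against the DMSO-only protein.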
# LOC_OS05G07850-cb002 = test system: LOC_OS05G07850-cb002
# Summary of the method: as §1
# LOC_OS05G16824-cb004 = test system: LOC_OS05G16824-cb004
# Summary of the method: as §1
# LOC_OS05G28520-cb001 = test system: LOC_OS05G28520-cb001
# Summary of the method: as §1
# LOC_OS05G30820-cb001 = test system: LOC_OS05G30820-cb001
# Summary of the method: as §1
# LOC_OS05G43570-cb004 = test system: LOC_OS05G43570-cb004
# Summary of the method: as §1
# LOC_OS06G16330-cb003 = test system: LOC_OS06G16330-cb003
# Sequence of LOC_OS06G16330-cb003 (as listed by the source): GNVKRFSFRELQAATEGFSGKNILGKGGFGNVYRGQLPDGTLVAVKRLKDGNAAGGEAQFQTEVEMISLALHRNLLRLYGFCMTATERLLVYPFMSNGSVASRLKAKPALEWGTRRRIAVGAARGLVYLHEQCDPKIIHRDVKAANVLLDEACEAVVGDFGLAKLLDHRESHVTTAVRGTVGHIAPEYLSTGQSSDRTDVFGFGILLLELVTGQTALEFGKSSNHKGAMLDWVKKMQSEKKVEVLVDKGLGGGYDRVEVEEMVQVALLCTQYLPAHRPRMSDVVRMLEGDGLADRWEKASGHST
# Summary of the method: as §1
# LOC_OS06G22820-cb001 = test system: T1, LOC_OS06G22820-cb001
# T1 sequence (whole entry): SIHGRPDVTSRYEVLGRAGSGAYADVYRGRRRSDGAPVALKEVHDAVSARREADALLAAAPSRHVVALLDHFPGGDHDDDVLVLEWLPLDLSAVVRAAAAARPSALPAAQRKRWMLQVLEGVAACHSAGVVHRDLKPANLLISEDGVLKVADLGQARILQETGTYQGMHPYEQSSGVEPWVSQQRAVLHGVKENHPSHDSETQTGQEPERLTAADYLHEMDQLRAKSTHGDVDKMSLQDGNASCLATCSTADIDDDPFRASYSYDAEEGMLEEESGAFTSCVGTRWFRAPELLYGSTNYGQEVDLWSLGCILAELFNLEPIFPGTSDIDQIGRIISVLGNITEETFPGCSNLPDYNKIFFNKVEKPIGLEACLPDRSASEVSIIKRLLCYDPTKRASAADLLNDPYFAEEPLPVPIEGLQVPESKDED
# Summary of the method: as §1
# LOC_OS07G06570-cb004 = test system: LOC_OS07G06570-cb004
# Summary of the method: as §1
# LOC_OS07G07230-cb001 = test system: LOC_OS07G07230-cb001
# Summary of the method: as §1
# 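Note: purified Escherichia coli-expressed rice kinase domain construct.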
Compound,thermal shift delta Tm (LOC_OS04G57630-cb004) [°C],thermal shift delta Tm (LOC_OS05G07850-cb002) [°C],thermal shift delta Tm (LOC_OS05G16824-cb004) [°C],thermal shift delta Tm (LOC_OS05G28520-cb001) [°C],thermal shift delta Tm (LOC_OS05G30820-cb001) [°C],thermal shift delta Tm (LOC_OS05G43570-cb004) [°C],thermal shift delta Tm (LOC_OS06G16330-cb003) [°C],thermal shift delta Tm (LOC_OS06G22820-cb001) [°C],thermal shift delta Tm (LOC_OS07G06570-cb004) [°C],thermal shift delta Tm (LOC_OS07G07230-cb001) [°C]
CC(C)CC(NC(=O)C(Cc1ccccc1)NC(=O)C(CCC(N)=O)NC(=O)C(Cc1ccc(O)cc1)NC(=O)C(C)NC(=O)CNC(=O)C(CCCCN)NC(=O)C(Cc1c[nH]c2ccccc12)NC(=O)C(NC(=O)C(Cc1c[nH]c2ccccc12)NC(=O)C(CCCCN)NC(=O)CNC(=O)C(CC(N)=O)NC(=O)C(CCC(=O)O)NC(=O)C(Cc1c[nH]c2ccccc12)NC(=O)C(NC(=O)C(Cc1c[nH]c2ccccc12)NC(=O)C(CO)NC(=O)CNC(=O)C1CCCN1C(=O)C(Cc1c[nH]c2ccccc12)NC(=O)C(CCC(N)=O)NC(=O)C(Cc1ccccc1)NC(=O)CNC(=O)C(N)Cc1c[nH]cn1)C(C)O)C(C)O)C(=O)NC(CCCCN)C(=O)NCC(=O)NCC(=O)NCC(=O)NCC(=O)NC(CO)C(=O)NC(CCCNC(=N)N)C(=O)NC(CCCNC(=N)N)C(=O)NC(CCCNC(=N)N)C(=O)NC(CCCNC(=N)N)C(=O)NC(CCCNC(=N)N)C(=O)NC(CCCNC(=N)N)C(=O)NC(CCCNC(=N)N)C(=O)NC(CCCNC(=N)N)C(=O)NC(CCCNC(=N)N)C(=O)O (stereo not given),0.42,3.56,2.71,0.07,0.42,1.33,0.39,1.2,0.27,0.04
COc1cc2nccc(Oc3ccc(NC(=O)C4(C(=O)Nc5ccc(F)cc5)CC4)cc3)c2cc1OC [Cabozantinib malate (XL184)],0.66,10.2,-1.18,1.86,0.41,0.69,1.53,0.93,1.5,-0.02
COc1cc2c(Oc3ccc4[nH]c(C)cc4c3F)ncnc2cc1OCCCN1CCCC1 [Cediranib (AZD2171)],0.99,1.23,1.08,-0.22,0.46,0.17,-0.02,0.55,0.63,0.34
COc1cc2ncnc(Nc3ccc(O)c(Br)c3)c2cc1OC,0.28,12,-0.59,0.86,0.54,0.23,5.86,0.8,1.76,0.01
CC(C)S(=O)(=O)c1ccc2nccc(Nc3ccc4scnc4c3)c2c1,2.51,3.36,4.91,0.25,-0.04,0.38,2.09,0.32,1.62,0.17
OCCn1cc(-c2ccc3c(c2)CC/C3=N\O)c(-c2ccncc2)n1,0.24,2.18,0.35,1.1,0.48,0.5,0.46,0.85,0.92,0.21
C[C@@H](Oc1cc(-n2cnc3ccc(CN4CCN(C)CC4)cc32)sc1C(N)=O)c1ccccc1C(F)(F)F,1.23,2.4,-4.79,-0.16,0.61,0.21,2.19,0.97,1.02,0.47
Clc1ccc(Nc2nnc(Cc3ccncc3)c3ccccc23)cc1 [Vatalanib (PTK787) 2HCl],-0.2,-0.28,-1.81,-0.19,0.45,0.05,0.09,0.55,0.43,0.41
c1cc(-c2cnn3cc(-c4ccc(OCCN5CCCCC5)cc4)cnc23)ccn1 [Dorsomorphin 2HCl],6.96,9.81,12.6,3.18,1.22,0.81,8.76,0.18,1.04,1.17
Cc1nc2ccc(-n3ncc(C(=O)c4cc5ccccc5[nH]4)c3N)cc2[nH]1,-0.26,2.01,0.01,0.51,0.59,0.2,0.87,0.56,-0.34,0.11
COc1cc2c(cc1OC)[C@@H]1C(=O)c3ccc4c(c3O[C@@H]1CO2)C=CC(C)(C)O4 [Deguelin],0.18,-0.44,-0.75,-0.03,-0.19,0.47,-0.59,0.97,0.49,-0.57
CN1c2ccccc2C(=O)Nc2cnc(Nc3ccc(N4CCC(O)CC4)cc3)nc21,2.68,11.7,3.76,0.16,1.15,0.33,8.37,0.43,0.89,1.4
O=C(c1ccc(/C=C/c2n[nH]c3ccccc23)cc1)N1CCNCC1,3.95,9.5,10.5,2.59,1.8,0.66,7.34,0.53,1.15,0.03
O=C1Nc2ccc(CN3C(=O)CSC3=O)cc2/C1=C/c1cc(CN2CCOCC2)c[nH]1,1.02,6.39,8.47,0.01,0.12,0.23,9.36,1.05,1.86,0.48
CC(=O)O/N=C1/C(c2c(O)[nH]c3cc(Br)ccc23)=Nc2ccccc21 [BIO-acetoxime],0.24,7.48,4.45,-0.58,1.03,-0.53,2.52,-0.05,0,0.92
CN(C[C@@H]1COCCO1)S(=O)(=O)Nc1ccc2ccc3ncc(-c4cnn(C)c4)cc3c(=O)c2c1,4.12,10.5,7.72,0.77,1.85,0.41,7.23,0.65,1.07,0.63
CCn1c2ccccc2c2cc(Nc3ccnc(NCCCN4CCOCC4)n3)ccc21,0.23,3.68,-1.41,0.55,0.41,0.2,0.02,0.32,1.17,0.72
CCN1CCN(Cc2ccc(C(=O)Nc3ccc(C)c(Oc4ccc5c(c4)CC(=O)N5)c3)cc2C(F)(F)F)CC1,0.33,-0.13,2.03,0.4,0.41,0.42,0.43,0.56,0.16,0.28
